The nature of test [1]: qHTS assay to identify small molecule agonists of the TGF-beta/Smad signaling pathway (AID 1346859; active means well fitted activation curve with a large enough effect in the signal ratio in the repeat runs, not every such curve was filed as active; the % refers to the signal ratio; further: series mostly up to about 77 µM). An outline of the steps:
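Dual-wavelength fluorescence (460/530 nm emission) quantified beta-lactamase expression under the Smad binding element in HEK 293T cells following 5 hr compound treatment at 37 C.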
For orientation: Quantitative high-throughput screening tests each substance at several concentrations.

The target in test [2] is Thyrotropin-releasing hormone receptor (Homo sapiens) (UniProt P34981). Description: qHTS assay to identify small molecule antagonists of the thyrotropin-releasing hormone receptor (TRHR) signaling pathway (AID 1346877; active means well fitted inhibition curve with a large enough effect in the repeat runs, not every such curve was filed as active; further: series mostly up to about 51 µM). In outline:
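Intracellular calcium fluorescence, read kinetically every second over 3 min, reports TRH-evoked signalling in HEK293 cells carrying TRHR. Test compounds were added 5 min ahead of a 1 nM TRH challenge.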

Test [3] shares this target. Description: qHTS assay to identify small molecule agonists of the thyrotropin-releasing hormone receptor (TRHR) signaling pathway (AID 1346891; calls by dose curve;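 further: HEK293 cells expressing TRHR with calcium dye readout; series mostly up to about 58 µM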). In outline:
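Kinetic fluorescence (3 min, 1 s intervals) reported intracellular calcium after compound transfer onto TRHR-Hek293 cells pre-loaded with dye for 2 h at 37 °C.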

Test [4] can be described thus: Human pregnane X receptor (PXR) small molecule agonists, qHTS cell viability counter screen (AID 1346977). Further: nearly all actives have a fitted effect of over 50% in size. An outline of the steps:
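HepG2 cells stably carrying the PXR-Luc reporter are cultured with 5% charcoal-stripped FBS and treated with compounds for 24hr. CellTiter-Fluor is added at 23hr and fluorescence is read after 1hr.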

Test [5] can be described thus: Caspase-3/7 induction in HepG2 cells by small molecules, qHTS assay (AID 1346978). Further: nearly all actives have a fitted effect of over 15% in size. In outline: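 Wild-type HepG2 cells (2,000/well) were settled 5 h at 37 C, 5% CO2, then exposed to compounds in DMSO for 17 h. Caspase-3/7 activity was read by luminescence 30 min after adding Caspase-Glo 3/7 reagent at room temperature.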
Test [6] is described as follows: Caspase-3/7 induction in CHO-K1 cells by small molecules, qHTS cell viability counter screen (AID 1346979). Further: nearly all actives have a fitted effect of over 35% in size. An outline of the steps:
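Seeding: 1,500 CHO-K1 cells/well. Rest: 5hr, 37C. Treatment: compounds in DMSO, 16hr. Read: CellTiter-Fluor, 1hr, fluorescence.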

Test [7] is described as follows: Caspase-3/7 induction in CHO-K1 cells by small molecules, qHTS assay (AID 1346980). Further: nearly all actives have a fitted effect of over 15% in size. An outline of the steps:
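Wild-type cells were seeded at 1,500 per well and settled 5 hr at 37 C, 5% CO2, then exposed to DMSO-dissolved compounds for 17 hr. Caspase-Glo 3/7 reagent was added, and luminescence was read after 30min at room temperature.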

A short description of test [8]: Caspase-3/7 induction in HepG2 cells by small molecules, qHTS cell viability counter screen (AID 1346981). Further: series mostly up to about 92 µM; nearly all actives have a fitted effect of over 30% in size. In outline:
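HepG2, WT, 2,000 cells/well; 5 hr pre-incubation 37 C/5% CO2; compound pin-transferred from DMSO; 16 hr exposure; CellTiter-Fluor, 1 hr; fluorescence read.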

Test [9] concerns the target Cytochrome P450 2D6 (Homo sapiens) (UniProt P10635). Description: Cytochrome P450 Family 2 Subfamily D Member 6 (CYP2D6) small molecule antagonists: luciferase reporter qHTS assay (AID 1671196). Further: nearly all actives have a fitted effect of over 50% in size. Further: potency means the concentration at half of the fitted maximal effect. An outline of the steps: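 Read-out is luminescence from luciferin formed by CYP2D6 turnover of a proluciferin substrate, recorded as relative luminescence units. Reactions ran 1 h at room temperature after NADPH regeneration solution was added.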
(In a reporter assay the amount or activity of a reporter protein is the signal.)

In test [10] the target is Cytochrome P450 2C19 (Homo sapiens) (UniProt P33261). The experiment in a line: Cytochrome P450 Family 2 Subfamily C Member 19 (CYP2C19) small molecule antagonists: luciferase reporter qHTS assay (AID 1671197). Further: nearly all actives have a fitted effect of over 65% in size. Further: potency means the concentration at half of the fitted maximal effect. An outline of the steps:
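Compounds were tested on CYP2C19 activity via proluciferin conversion to luciferin. The 37C, 1 h reaction followed NADPH addition; detection reagent stopped it.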

In test [11] the target is Cytochrome P450 2C9 (Homo sapiens) (UniProt P11712). Description: Cytochrome P450 Family 2 Subfamily C Member 9 (CYP2C9) small molecule antagonists: luciferase reporter qHTS assay (AID 1671198). Further: nearly all actives have a fitted effect of over 50% in size. Further: potency means the concentration at half of the fitted maximal effect. An outline of the steps: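 CYP2C9 activity was measured with a P450-Glo proluciferin substrate. Enzyme–substrate mix was held with compound for 10 min at room temperature, then NADPH regeneration solution was added for 1 h at 37C. Luciferin product was read as luminescence.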

The target in test [12] is Cytochrome P450 1A2 (Homo sapiens) (UniProt P05177). The experiment in a line: Cytochrome P450 Family 1 Subfamily A Member 2 (CYP1A2) small molecule antagonists: luciferase reporter qHTS assay (AID 1671199). Further: nearly all actives have a fitted effect of over 50% in size. Further: potency means the concentration at half of the fitted maximal effect. An outline of the steps: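 P450-Glo CYP1A2, 1536-well qHTS: enzyme/proluciferin substrate + cpd (DMSO), 10 min RT; NADPH regen, 1 h RT; detection reagent, 20 min; luminescence, RLU.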

Test [13] concerns the target Voltage-gated inwardly rectifying potassium channel KCNH2 (Homo sapiens) (UniProt Q12809). The experiment in a line: Human Ether-a-go-go-Related Gene (hERG) channel small molecule antagonists: fluorescence cell-based qHTS assay (AID 1671200). An outline of the steps:
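First, 1000 cells per well are seeded and cultured overnight at 37 C. Next, FluxOR II dye is loaded for 1 h at room temperature, protected from light. After 10 more minutes, stimulus is added and fluorescence is read.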

Test [14] deals with Cytochrome P450 3A4 (Homo sapiens) (UniProt P08684). The experiment in a line: Cytochrome P450 Family 3 Subfamily A Member 4 (CYP3A4) small molecule antagonists: luciferase reporter qHTS assay (AID 1671201). Further: nearly all actives have a fitted effect of over 50% in size. Further: potency means the concentration at half of the fitted maximal effect. In outline: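 Enzyme and proluciferin substrate are mixed with test chemicals for 10 min, then NADPH regeneration system drives turnover for 1 h at room temperature. A detection reagent halts the reaction; luminescence after 20 min gives relative activity.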

Test [15] addresses Nuclear receptor subfamily 1 group I member 2 (Homo sapiens) (UniProt O75469). The experiment in a line: Human pregnane X receptor (PXR) small molecule agonists, qHTS assay (AID 1346982). Further: nearly all actives have a fitted effect of over 35% in size. Further: potency means the concentration at half of the fitted maximal effect. An outline of the steps: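 Luciferase signal from ONE-Glo (30 min, room temperature) measured activation of hPXR-driven CYP3A4 reporter expression in PXR-Luc HepG2 cells treated with compounds for 24 hr at 37 C.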

Test [16] concerns the target Nuclear receptor subfamily 1 group I member 2 (Rattus norvegicus) (UniProt Q9R1A7). The experiment in a line: Rat pregnane X receptor (rPXR) activation by small molecules, qHTS assay (AID 1346983). Further: nearly all actives have a fitted effect of over 20% in size. The settings on record: rPXR luciferase reporter cells, One-Glo luminescence, 24 h; max activation: hits give high values. In outline:
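Cell-based rPXR luciferase reporter assay, 2,000 cells per well, rested 5hr at 37 C before compound addition in DMSO, then 24 hr at 37 C. One-Glo reagent was added and luminescence read after 30 min at room temperature.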

The target of test [17] is Nuclear receptor subfamily 1 group I member 2 (Homo sapiens) (UniProt O75469). Description: CYP3A4 induction through human pregnane X receptor (PXR) by small molecules, qHTS assay (AID 1346984). Further: nearly all actives have a fitted effect of over 40% in size. An outline of the steps: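 Luminescence readout: luciferase signal after One-Glo (30 min, room temperature), following 3 h at 37C with 3uM final Luciferin-IPA P450 substrate. Cells were DPX-2 (HepG2, PXR/CYP3A4-luc co-transfected) dosed for 24 h.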

For test [18] the target is unchanged. The experiment in a line: Human pregnane X receptor (PXR) activation by small molecules, qHTS assay (AID 1346985). Further: nearly all actives have a fitted effect of over 40% in size. In outline:
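DPX-2 cells (HepG2 co-transfected with a PXR response element and a CYP3A4-promoter luciferase construct) were seeded at 2,000 per well, rested 5 hr at 37C, then exposed to DMSO-dissolved compounds for 24 hr. Activation was read as luciferase luminescence.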

This is an account of results in PubChem BioAssay (Tox21).

Unmarked numbers belong to inactive results. Results filed as inconclusive are left out. Active and inactive are the calls of the source. Unless noted, the call rests on the fitted dose curve; in most records, active means well fitted curve in the direction sought with a large enough effect in the repeat runs; inconclusive means weak or mixed curves; inactive means no such curve, though single readings can be large; an effect the other way counts as inactive or inconclusive.
On the % scale 0 is the no-effect control and ±100 the full control effect.

Sequence of Thyrotropin-releasing hormone receptor (Homo sapiens) (P34981 whole entry, looked up): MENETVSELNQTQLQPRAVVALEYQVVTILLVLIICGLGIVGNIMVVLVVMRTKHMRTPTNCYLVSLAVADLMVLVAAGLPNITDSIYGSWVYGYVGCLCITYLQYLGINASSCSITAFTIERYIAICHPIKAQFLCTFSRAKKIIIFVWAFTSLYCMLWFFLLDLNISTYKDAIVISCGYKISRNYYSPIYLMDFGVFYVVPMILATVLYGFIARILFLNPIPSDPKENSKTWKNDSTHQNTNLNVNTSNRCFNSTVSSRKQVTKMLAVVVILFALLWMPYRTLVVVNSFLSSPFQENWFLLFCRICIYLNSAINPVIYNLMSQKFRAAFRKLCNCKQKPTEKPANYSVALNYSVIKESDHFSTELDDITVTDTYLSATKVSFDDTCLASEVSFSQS
Sequence of Cytochrome P450 2C9 (Homo sapiens) (P11712 whole entry, looked up): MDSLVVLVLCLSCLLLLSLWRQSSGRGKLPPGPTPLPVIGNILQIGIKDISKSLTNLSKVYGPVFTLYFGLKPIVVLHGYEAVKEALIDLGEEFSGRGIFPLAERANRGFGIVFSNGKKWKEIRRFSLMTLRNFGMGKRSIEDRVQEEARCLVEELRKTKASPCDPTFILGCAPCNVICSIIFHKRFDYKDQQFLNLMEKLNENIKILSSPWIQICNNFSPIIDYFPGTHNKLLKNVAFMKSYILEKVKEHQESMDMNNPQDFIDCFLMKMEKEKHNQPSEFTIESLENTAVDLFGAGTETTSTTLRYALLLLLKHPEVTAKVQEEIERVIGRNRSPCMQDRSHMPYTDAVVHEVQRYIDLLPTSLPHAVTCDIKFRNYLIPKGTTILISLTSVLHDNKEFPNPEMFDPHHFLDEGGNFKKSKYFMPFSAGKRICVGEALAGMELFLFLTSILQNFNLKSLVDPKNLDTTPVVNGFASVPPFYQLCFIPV
Sequence of Cytochrome P450 3A4 (Homo sapiens) (P08684 whole entry, looked up): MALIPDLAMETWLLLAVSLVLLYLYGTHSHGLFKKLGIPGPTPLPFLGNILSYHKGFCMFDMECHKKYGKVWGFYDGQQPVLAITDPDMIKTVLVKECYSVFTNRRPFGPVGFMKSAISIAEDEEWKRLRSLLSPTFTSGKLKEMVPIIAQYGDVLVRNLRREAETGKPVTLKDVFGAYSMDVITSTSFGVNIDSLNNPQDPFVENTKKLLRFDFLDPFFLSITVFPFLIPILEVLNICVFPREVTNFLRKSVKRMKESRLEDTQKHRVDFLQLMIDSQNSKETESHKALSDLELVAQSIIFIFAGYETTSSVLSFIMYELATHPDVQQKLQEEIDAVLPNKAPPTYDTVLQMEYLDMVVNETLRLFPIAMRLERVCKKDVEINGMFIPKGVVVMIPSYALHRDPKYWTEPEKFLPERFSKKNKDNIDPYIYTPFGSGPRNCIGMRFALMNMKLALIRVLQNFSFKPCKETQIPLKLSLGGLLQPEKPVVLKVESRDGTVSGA
Sequence of Cytochrome P450 2D6 (Homo sapiens) (P10635 whole entry, looked up): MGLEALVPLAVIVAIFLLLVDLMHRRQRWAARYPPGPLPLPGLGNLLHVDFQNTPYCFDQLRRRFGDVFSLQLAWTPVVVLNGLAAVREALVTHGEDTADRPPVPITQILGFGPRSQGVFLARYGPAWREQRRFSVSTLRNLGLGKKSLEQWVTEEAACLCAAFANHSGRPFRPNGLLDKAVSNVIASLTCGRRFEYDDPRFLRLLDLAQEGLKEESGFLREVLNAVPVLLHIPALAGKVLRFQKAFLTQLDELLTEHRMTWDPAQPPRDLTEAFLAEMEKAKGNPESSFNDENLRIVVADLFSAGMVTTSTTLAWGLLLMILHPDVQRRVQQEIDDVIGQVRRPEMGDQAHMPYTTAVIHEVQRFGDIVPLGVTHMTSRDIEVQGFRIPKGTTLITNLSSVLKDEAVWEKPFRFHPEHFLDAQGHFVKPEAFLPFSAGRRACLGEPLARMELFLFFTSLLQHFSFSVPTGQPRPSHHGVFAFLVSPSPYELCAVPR
Sequence of Nuclear receptor subfamily 1 group I member 2 (Rattus norvegicus) (Q9R1A7 whole entry, looked up): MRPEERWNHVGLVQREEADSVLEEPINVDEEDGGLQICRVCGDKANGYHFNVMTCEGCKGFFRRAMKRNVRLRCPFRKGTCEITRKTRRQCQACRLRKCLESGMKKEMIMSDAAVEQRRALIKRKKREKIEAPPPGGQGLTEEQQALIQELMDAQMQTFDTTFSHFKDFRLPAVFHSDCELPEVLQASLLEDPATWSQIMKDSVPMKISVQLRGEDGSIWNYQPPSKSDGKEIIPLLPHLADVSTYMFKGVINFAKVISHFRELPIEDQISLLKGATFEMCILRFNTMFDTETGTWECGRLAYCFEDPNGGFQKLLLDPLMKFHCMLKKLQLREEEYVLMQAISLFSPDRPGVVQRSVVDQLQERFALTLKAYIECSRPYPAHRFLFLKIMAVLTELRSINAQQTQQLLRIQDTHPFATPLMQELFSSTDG
Sequence of Cytochrome P450 1A2 (Homo sapiens) (P05177 whole entry, looked up): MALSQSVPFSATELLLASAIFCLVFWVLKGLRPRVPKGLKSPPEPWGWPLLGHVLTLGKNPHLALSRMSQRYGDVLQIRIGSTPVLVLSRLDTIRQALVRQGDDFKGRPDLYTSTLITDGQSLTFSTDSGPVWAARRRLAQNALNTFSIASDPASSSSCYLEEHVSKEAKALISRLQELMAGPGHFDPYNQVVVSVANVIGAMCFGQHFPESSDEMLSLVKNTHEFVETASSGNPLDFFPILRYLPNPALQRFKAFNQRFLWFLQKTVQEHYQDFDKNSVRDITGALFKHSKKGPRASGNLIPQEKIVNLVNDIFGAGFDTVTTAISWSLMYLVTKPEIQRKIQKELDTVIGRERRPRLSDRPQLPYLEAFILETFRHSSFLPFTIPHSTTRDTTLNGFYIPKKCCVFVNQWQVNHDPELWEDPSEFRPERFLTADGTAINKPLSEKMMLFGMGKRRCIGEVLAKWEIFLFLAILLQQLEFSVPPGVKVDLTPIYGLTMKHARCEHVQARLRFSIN
Sequence of Nuclear receptor subfamily 1 group I member 2 (Homo sapiens) (O75469 whole entry, looked up): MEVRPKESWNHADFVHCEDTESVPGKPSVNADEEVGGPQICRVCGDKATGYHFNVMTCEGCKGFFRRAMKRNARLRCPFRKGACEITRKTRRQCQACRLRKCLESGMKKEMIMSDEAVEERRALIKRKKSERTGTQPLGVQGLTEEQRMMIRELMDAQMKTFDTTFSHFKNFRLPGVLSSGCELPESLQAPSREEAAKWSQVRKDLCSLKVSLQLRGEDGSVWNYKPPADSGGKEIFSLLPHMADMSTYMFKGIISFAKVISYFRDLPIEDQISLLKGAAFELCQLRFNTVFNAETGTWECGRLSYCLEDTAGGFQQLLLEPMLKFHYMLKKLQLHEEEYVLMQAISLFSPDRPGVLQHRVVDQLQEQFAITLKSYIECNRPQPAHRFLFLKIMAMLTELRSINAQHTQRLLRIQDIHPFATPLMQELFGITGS
Sequence of Cytochrome P450 2C19 (Homo sapiens) (P33261 whole entry, looked up): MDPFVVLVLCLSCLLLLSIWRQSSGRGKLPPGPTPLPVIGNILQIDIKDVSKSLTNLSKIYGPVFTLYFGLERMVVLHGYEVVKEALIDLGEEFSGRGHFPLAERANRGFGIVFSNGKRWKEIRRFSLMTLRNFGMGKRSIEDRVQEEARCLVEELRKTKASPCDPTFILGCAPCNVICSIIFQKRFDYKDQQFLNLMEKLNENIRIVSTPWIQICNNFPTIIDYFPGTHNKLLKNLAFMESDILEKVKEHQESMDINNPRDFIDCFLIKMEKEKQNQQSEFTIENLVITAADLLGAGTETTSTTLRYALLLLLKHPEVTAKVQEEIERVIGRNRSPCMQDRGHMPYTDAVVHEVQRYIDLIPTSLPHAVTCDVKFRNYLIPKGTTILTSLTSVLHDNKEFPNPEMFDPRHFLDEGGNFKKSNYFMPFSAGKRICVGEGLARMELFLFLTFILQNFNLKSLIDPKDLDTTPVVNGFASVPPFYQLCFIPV
Sequence of Voltage-gated inwardly rectifying potassium channel KCNH2 (Homo sapiens) (Q12809 whole entry, looked up): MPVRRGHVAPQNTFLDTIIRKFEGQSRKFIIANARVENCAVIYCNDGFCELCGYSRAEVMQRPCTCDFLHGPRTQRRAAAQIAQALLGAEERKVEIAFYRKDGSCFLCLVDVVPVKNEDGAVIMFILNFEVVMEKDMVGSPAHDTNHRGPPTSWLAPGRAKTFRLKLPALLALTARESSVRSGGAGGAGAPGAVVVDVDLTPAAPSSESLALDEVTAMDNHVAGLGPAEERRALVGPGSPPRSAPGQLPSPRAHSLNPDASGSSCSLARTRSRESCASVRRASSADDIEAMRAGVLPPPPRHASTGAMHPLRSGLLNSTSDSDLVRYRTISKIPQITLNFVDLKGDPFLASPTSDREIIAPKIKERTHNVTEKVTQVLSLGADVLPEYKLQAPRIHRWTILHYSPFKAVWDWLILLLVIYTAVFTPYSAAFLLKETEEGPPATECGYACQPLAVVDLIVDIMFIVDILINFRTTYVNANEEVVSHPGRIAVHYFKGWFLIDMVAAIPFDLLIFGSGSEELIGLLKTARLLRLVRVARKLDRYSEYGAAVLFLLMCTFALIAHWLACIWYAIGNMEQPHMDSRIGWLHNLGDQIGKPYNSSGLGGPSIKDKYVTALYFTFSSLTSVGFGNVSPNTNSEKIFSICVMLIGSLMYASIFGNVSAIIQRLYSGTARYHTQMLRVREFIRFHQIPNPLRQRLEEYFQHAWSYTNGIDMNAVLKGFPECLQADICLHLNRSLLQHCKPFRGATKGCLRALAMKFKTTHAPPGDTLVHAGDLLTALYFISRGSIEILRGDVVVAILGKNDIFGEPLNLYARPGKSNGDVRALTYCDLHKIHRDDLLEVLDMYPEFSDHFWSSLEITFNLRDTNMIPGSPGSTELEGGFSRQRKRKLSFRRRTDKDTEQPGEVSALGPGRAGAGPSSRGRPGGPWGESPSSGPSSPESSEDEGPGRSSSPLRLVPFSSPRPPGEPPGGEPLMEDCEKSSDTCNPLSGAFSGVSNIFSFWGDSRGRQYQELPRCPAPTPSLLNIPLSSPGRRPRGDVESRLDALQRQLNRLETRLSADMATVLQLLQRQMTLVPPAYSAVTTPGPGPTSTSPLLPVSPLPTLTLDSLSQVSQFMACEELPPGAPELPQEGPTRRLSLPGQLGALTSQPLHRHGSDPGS

As for `CC1(C)CC(N)CC(C)(C)N1`, the compound was classed as inactive in test [1], in [2], in [4], in test [5], in test [7] and in test [8]. The Potency result in test [3], in test [6], in [9], in test [10], in test [11] and in [12] was “inactive” throughout. In addition, the Potency result in test [13] and in test [14] was “inactive” throughout.
Regarding `CSC(=O)c1cccc2nnsc12`, the result in test [1], in test [2], in test [4], in test [5], in test [7] and in [8] was inactive. For the same compound, the Potency result in test [3], in test [6], in [13] and in [14] was “inactive” each time. Also, the Potency in [9] was 35.6 µM (active); in test [10], 12.6 µM (active); in [11] it was 7.96 µM (active); in test [12], 0.71 µM (active).
For the compound `Cc1ccc(S(=O)(=O)NC(=O)NN2CC3CCCC3C2)cc1` (stereo unspecified), the call in [1], in test [2], in [4], in test [7], in [8] and in test [17] was inactive. The result in [18] was inactive. In addition, the Potency entry in test [3], in [6], in test [15], in [9], in test [11] and in test [12] was “inactive” in each case. Further, the Potency entry in test [13] and in test [14] was “inactive” each time. In [16], the max activation was 1.11%.
On to `CN(C)CCc1c[nH]c2ccc(CS(=O)(=O)N3CCCC3)cc12`, for which the call in [1], in test [2], in [4], in test [7], in test [8] and in test [17] was inactive. In test [18], the compound was classed as inactive. Besides, the Potency entry in test [3], in [6], in test [15], in test [11], in test [12] and in [13] was “inactive” each time. In addition, in test [16], the max activation was -1.76%.
As to `C[C@@H](CN1CC(=O)NC(=O)C1)N1CC(=O)NC(=O)C1`, the outcome in [1], in test [2], in test [4], in test [7], in test [8] and in test [17] was inactive. Further, the outcome in test [18] was inactive. The Potency result in [3], in test [6], in test [15], in [9], in test [10] and in test [11] was “inactive” throughout. For the same compound, the Potency entry in test [12], in test [13] and in test [14] was “inactive” each time. Moreover, the max activation in [16] is -0.624%.
Regarding `O=C(O)CCC(=O)Nc1ccc(S(=O)(=O)Nc2nccs2)cc1`, the compound was classed as inactive in test [1], in test [2], in test [4], in test [5], in [7] and in test [8]. Further, the Potency entry in test [3], in test [6] and in test [13] was “inactive” throughout.
As to `CCCCCC(=O)CC`, the call in [1], in test [2], in test [4], in [5], in test [7] and in [8] was inactive. For the same compound, the Potency result in test [3], in test [6], in [9], in test [10], in test [13] and in [14] was “inactive” each time.
As to `CC(C)(O)CCCC1=CCC(C=O)CC1` (stereo unspecified), the call in test [1], in [2], in test [4], in [5], in test [7] and in test [8] was inactive. For the same compound, the Potency entry in [3], in [6] and in test [13] was “inactive” throughout. The Potency in test [10] is 10.7 µM (active); in test [11], 60.2 µM (active); in test [12], 38 µM (active); in [14], 67.5 µM (active).
In the case of `CC(CC(=O)Cl)CC(C)(C)C` (stereo unspecified), the compound was classed as inactive in [1], in test [4], in test [5], in test [7] and in test [8]. In addition, the Potency entry in [6], in test [15], in [9], in test [13] and in test [14] was “inactive” throughout. Also, the Potency in test [10] is 80.2 µM (active).
Take `C[C@H]1COc2c(C3(N)CC3)c(F)cc3c(=O)c(C(=O)O)cn1c23`: the compound was classed as inactive in test [1], in test [4], in test [7], in test [8], in test [17] and in [18]. In addition, the Potency entry in [6], in [15], in test [9], in test [10], in [12] and in [13] was “inactive” throughout. In addition, the Potency entry in test [14] is “inactive”. Also, the max activation in test [16] is -2.87%.
Take `C=CC(C)(CCC=C(C)C)OC(=O)C(C)C` (stereo unspecified): the compound was classed as inactive in test [2], in [4], in test [5], in [7] and in test [8]. The Potency entry in [3], in test [6], in test [15], in test [9], in test [12] and in test [13] was “inactive” each time. The Potency in [10] is 71 µM (active); in test [11], 39.9 µM (active); in test [14] it was 63.3 µM (active).
Consider `Cc1ccc(N)nc1`, for which the compound was called inactive in [1], in test [4], in test [5], in test [7] and in test [8]. Further, the Potency entry in test [6], in test [15], in [10], in test [11], in [13] and in test [14] was “inactive” throughout.
Turning to `CCCCCCCCC1CO1` (stereo unspecified), the outcome in test [1], in [4], in test [7] and in [8] was inactive. In addition, the Potency entry in test [6], in test [9], in test [11], in [12], in test [13] and in [14] was “inactive” throughout. In test [15], the Potency was 55.7 µM (active).
With `CCOC(=O)CC`, the compound was classed as inactive in test [1], in test [4], in test [5], in test [7] and in test [8]. For the same compound, the Potency entry in [6], in [9], in test [11], in [12], in test [13] and in [14] was “inactive” each time.
